HT1080-NT tox = kills 2HG-producing HT-1080-NT fibrosarcoma cells; Potency, µM (top dose mostly 46.1 µM), actives largely listed as cytotoxic; HT-1080-NT fibrosarcoma viability, CellTiter-Glo ATP luminescence, 48 h; actives 1.6% (n = 360,000);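 also: NT is the 2HG producing partner of a matched IDH1 knockdown line; nearly all actives have a fitted effect of over 55% in size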
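Read-out is CellTiter-Glo luminescence after 10 minutes at room temperature, following 48 hours' compound treatment of HT-1080-NT cells (750 cells/well, RPMI, 5% FBS, 37 degrees C).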
HT1080 IDH1KD tx = toxicity to HT-1080 IDH1 knockdown cells (counter line); HT-1080 IDH1 knockdown viability, ATP luminescence, 48 h; Potency, µM (titrated, usually from 46.1 µM), hits mostly cytotoxic; actives 2% (n = 360,000); AID 686971
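% activity derives from luminescence (CellTiter-Glo), normalised to DMSO and no-cell wells. HT-1080-IDH1KD cells, 750/well, had 48 h compound exposure at 37 °C.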
TDP1 cell noCPT = qHTS for Inhibitors of human tyrosyl-DNA phosphodiesterase 1 (TDP1): qHTS in cells in absence of CPT. DT40 Tdp1-/- hTDP1 cells, no CPT, ATP luminescence, 48 h. Potency, µM (doses to about 46.2 µM), hits mostly inhibitors. actives 15% (n = 420,000). AID 686978, 2013; also: nearly all actives have a fitted effect of over 55% in size
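Compound effects on proliferation are scored in DT40 Tdp1-/-;hTDP1 cells in the absence of CPT. ATP levels (CellTiter-Glo luminescence) are recorded after a ≥48 hr, 37 °C incubation.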
IL1B secr inh = inflammasome signaling inhibition, IL-1 beta readout | THP-1 LPS/ATP IL-1B secretion, AlphaLISA, 16 h; active compounds read low | activity change, % at 57.5 µM | actives 4.7% (n = 360,000); in the data active = activity change below about -50%; inconclusive = mostly about -30% to -49%
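Secreted IL-1B measured by AlphaLISA bead assay after 16 h compound exposure of THP-1 cells; compounds (final up to 57.5 uM) added 1 h before LPS (250 ng/mL) and ATP (1.25 mM) stimulation; lower signal means less secretion.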
TDP1 cell CPT = DT40-hTDP1 cell growth loss with CPT. actives 12% (n = 420,000). Potency, µM (series often up to 46.2 µM), actives largely listed as inhibitors. AID 686979. chicken DT40 Tdp1-/-;hTDP1 cells + 20 nM CPT, ATP luminescence, 48 h; also: nearly all actives have a fitted effect of over 55% in size
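Cell growth measured by CellTiter-Glo luminescence after a minimum 48 h, 37 C compound exposure with 20 nM CPT in Tdp1-knockout DT40 cells stably expressing hTDP1, seeded 400/well; qHTS titration format.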
Hits are given with their value. This is a sample that favours compounds with a hit; in the whole collection about 19% have one here. Unless noted, calls follow the shape of the dose curve; as a rule, active = well fitted curve in the direction sought with a large enough effect; inconclusive = small, poorly fitted or top-dose-only effect, or another doubt; inactive = no such curve, though single readings can be large; an effect the other way counts as inactive or inconclusive.

Screening O=C(NC(=S)Nc1ccc2c(c1)OCO2)c1ccccc1 returned HT1080-NT tox inactive, HT1080 IDH1KD tx inactive, TDP1 cell noCPT inactive, IL1B secr inh inactive and TDP1 cell CPT inactive.
CC(C)C(N)c1csc(NC(=O)Nc2cccc(C(F)(F)F)c2)n1 (stereo not given) was read as HT1080-NT tox 21µM, HT1080 IDH1KD tx 23µM, TDP1 cell noCPT 15µM, IL1B secr inh inconclusive and TDP1 cell CPT 15µM.
Screening CCOc1ccc(S(=O)(=O)NCc2ccc(OC)cc2)c2cccnc12 returned HT1080-NT tox inactive, HT1080 IDH1KD tx inactive, TDP1 cell noCPT inactive, IL1B secr inh inactive and TDP1 cell CPT inactive.
For COc1cc(CCC(=O)OCC(=O)Nc2ccc(C)cc2Cl)cc(OC)c1OC the results were HT1080-NT tox inactive, HT1080 IDH1KD tx inactive, TDP1 cell noCPT inactive, IL1B secr inh inactive and TDP1 cell CPT inactive.
CO[C@@H]1CN(C)C(=O)c2cc(NC(=O)Nc3ccc4c(c3)OCO4)ccc2OC[C@@H](C)N(C)C[C@H]1C was read as HT1080-NT tox inactive, HT1080 IDH1KD tx inactive, TDP1 cell noCPT inactive, IL1B secr inh inactive and TDP1 cell CPT inactive.
For COc1cccc(-c2nc(N3CCCCC3C)c3ccccc3n2)c1O (stereo not given) the results were HT1080-NT tox inconclusive, HT1080 IDH1KD tx inconclusive, TDP1 cell noCPT inconclusive, IL1B secr inh inactive and TDP1 cell CPT inconclusive.
`CC1CCN(C(=O)c2ccc(NC3=C(Cl)C(=O)N(Cc4ccccc4)C3=O)cc2)CC1` gave HT1080-NT tox inactive, HT1080 IDH1KD tx inactive, TDP1 cell noCPT 12µM, IL1B secr inh -93 and TDP1 cell CPT 18µM.
Screening CCc1ccc(OCC2NCCc3cc(OC)c(OC)cc32)cc1 (stereo not given) returned HT1080-NT tox inactive, HT1080 IDH1KD tx inactive, TDP1 cell noCPT 18.4µM, IL1B secr inh inactive and TDP1 cell CPT inconclusive.
CC(=O)Nc1cc(-c2ccc(CO)cc2)cn2c(-c3ccc(F)cc3)cnc12 was read as HT1080-NT tox inactive, HT1080 IDH1KD tx inactive, TDP1 cell noCPT 16.4µM, IL1B secr inh inconclusive and TDP1 cell CPT 16.4µM.
CCn1c(=NC(=O)c2ccc(S(=O)(=O)N(C)C)cc2)sc2cccc(OC)c21 was read as HT1080-NT tox inactive, HT1080 IDH1KD tx inactive, TDP1 cell noCPT inactive, IL1B secr inh inactive and TDP1 cell CPT inactive.
For O=C(CSc1ncnc2nc[nH]c12)c1ccc2ccccc2c1 the results were HT1080-NT tox 23.1µM, HT1080 IDH1KD tx inconclusive, TDP1 cell noCPT 11.6µM, IL1B secr inh inactive and TDP1 cell CPT inconclusive.
CCOC(=O)N1CCN(c2nc(-c3cccc(OC)c3)cc(C(F)(F)F)n2)CC1 was read as HT1080-NT tox inactive, HT1080 IDH1KD tx inactive, TDP1 cell noCPT 21µM, IL1B secr inh inactive and TDP1 cell CPT inconclusive.
`COc1ccc(CC(N)c2csc(NC(=O)Nc3cccc(C(F)(F)F)c3)n2)cc1` (stereo not given) gave HT1080-NT tox 18µM, HT1080 IDH1KD tx 16µM, TDP1 cell noCPT inconclusive, IL1B secr inh -57 and TDP1 cell CPT inconclusive.
Screening CC(C)NC(=O)C1(C)CSCC(=O)N1CCCN1CCOCC1 (stereo not given) returned HT1080-NT tox inactive, HT1080 IDH1KD tx inactive, TDP1 cell noCPT inactive, IL1B secr inh inactive and TDP1 cell CPT inactive.
`Cn1cc(/C=C/c2ccnc3ccccc23)c2ccccc21` gave TDP1 cell noCPT 11µM and TDP1 cell CPT inconclusive.
Screening COc1ccc2oc(=Nc3ccccc3)c(-c3nc4ccccc4[nH]3)cc2c1 returned HT1080-NT tox inactive, HT1080 IDH1KD tx inactive, TDP1 cell noCPT inconclusive, IL1B secr inh inactive and TDP1 cell CPT 10µM.
Screening CC1CN(C(=O)CNC(=O)Cc2cccc3ccccc23)CC(C)O1 (stereo not given) returned HT1080-NT tox inactive, HT1080 IDH1KD tx inactive, TDP1 cell noCPT inactive, IL1B secr inh inactive and TDP1 cell CPT inactive.
For COc1cccc(/C=N/NC(=O)c2cc3c(OC)c(OC)ccc3[nH]2)c1OC the results were HT1080-NT tox inconclusive, HT1080 IDH1KD tx 6.5µM, TDP1 cell noCPT 2.6µM, IL1B secr inh inactive and TDP1 cell CPT 2.3µM.
`C=CCn1c(SCC(=O)c2ccc(O)c(O)c2)nnc1-c1ccc(C)cc1` gave HT1080-NT tox inactive, HT1080 IDH1KD tx inactive, TDP1 cell noCPT inconclusive, IL1B secr inh inactive and TDP1 cell CPT 16µM.
`COC(=O)c1sc(S(=O)(=O)NC(C)C(=O)O)c(C(=O)OC)c1C` (stereo not given) gave HT1080-NT tox inactive, HT1080 IDH1KD tx inactive, TDP1 cell noCPT inactive, IL1B secr inh inactive and TDP1 cell CPT inactive.
For Cc1ccc(C(=O)Oc2ccccc2N2C(=O)C3CCC(C)CC3C2=O)cc1 (stereo not given) the results were HT1080-NT tox inactive, HT1080 IDH1KD tx inactive, TDP1 cell noCPT inactive, IL1B secr inh inactive and TDP1 cell CPT inactive.
`CCOC(=O)N1CCN(S(=O)(=O)c2ccc(C(=O)N(CCN(C)C)c3nc4c(C)cccc4s3)cc2)CC1` gave HT1080-NT tox inactive, HT1080 IDH1KD tx inactive, TDP1 cell noCPT inactive, IL1B secr inh inactive and TDP1 cell CPT inactive.
`CCc1ccc(S(=O)(=O)c2nnn3c2nc(N2CCCC(C)C2)c2cc(Cl)ccc23)cc1` (stereo not given) gave TDP1 cell noCPT 7.31µM and TDP1 cell CPT inconclusive.
Screening COc1cccc2sc(=NC(=O)CS(=O)(=O)c3ccc(Cl)cc3)n(C)c12 returned HT1080-NT tox inactive, HT1080 IDH1KD tx inconclusive, TDP1 cell noCPT 2.3µM, IL1B secr inh inactive and TDP1 cell CPT 7.3µM.
Screening C[C@H](CO)N1C[C@H](C)[C@H](CN(C)S(=O)(=O)c2cccc(F)c2)OCc2ccccc2-c2c(n(C)c3ccccc23)C1=O returned HT1080-NT tox inconclusive, HT1080 IDH1KD tx inconclusive, TDP1 cell noCPT 16.4µM, IL1B secr inh inactive and TDP1 cell CPT 10.3µM.
O=C(Nc1ccc(CN2CCCCC2)cc1)Nc1ccc(Br)cc1Cl was read as HT1080-NT tox inactive, HT1080 IDH1KD tx inactive, TDP1 cell noCPT 16.4µM, IL1B secr inh -85.3 and TDP1 cell CPT 18.4µM.
Screening Cc1csc(SCC(=O)Nc2ccccc2C)n1 returned HT1080-NT tox inactive, HT1080 IDH1KD tx inactive, TDP1 cell noCPT inactive, IL1B secr inh inactive and TDP1 cell CPT inactive.
Screening O=S(=O)(c1ccc(NC(=S)NC23CC4CC(CC(C4)C2)C3)cc1)N1CCCCC1 returned HT1080-NT tox inactive, HT1080 IDH1KD tx inactive, TDP1 cell noCPT 21µM, IL1B secr inh inactive and TDP1 cell CPT inconclusive.
Cc1ccc(C)c(-n2nnnc2Sc2nnnn2-c2ccccc2)c1 was read as HT1080-NT tox inconclusive, HT1080 IDH1KD tx 16µM, TDP1 cell noCPT 13µM, IL1B secr inh -109 and TDP1 cell CPT inconclusive.
`O=c1c(-c2ccc(F)cc2)nc2cnc(N3CCOCC3)nc2n1Cc1ccc(F)cc1` gave TDP1 cell noCPT inactive and TDP1 cell CPT inactive.
CC(=O)Nc1ccc(NC(=O)CN(C)S(=O)(=O)c2ccc3c(c2)CCC(=O)N3)cc1 was read as HT1080-NT tox inactive, HT1080 IDH1KD tx inactive, TDP1 cell noCPT inactive, IL1B secr inh inactive and TDP1 cell CPT inactive.
Cc1ccc2oc(=O)c3cnn(CC(=O)Nc4ccc(Br)cc4C)c3c2c1 was read as TDP1 cell noCPT inactive and TDP1 cell CPT inactive.

Bioassay records from PubChem BioAssay.
